Reference: PubChem BioAssay AID1159580 (chemical genetic matrix, 2015)
“And” between values parts separate entries of the source, which are not always exact repeats. Equal entries are not always repeated. About 2,000 (36%) of roughly 5,500 compounds were called active. Not shown: some 18% with an inconclusive outcome. No stated cut-off is given here; in the data, active means normalized growth mostly below about 0.91 (no sharp cut-off); inconclusive means no clear call, values can overlap the other calls; inactive means mostly above about 0.92. Some of the results follow.

Assay: chemical genetic growth profiling, strain panel (AID 1159580);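 further: tested at 20 µM; growth read once vehicle control cultures reached saturation at 30 °C; 1 = growth at the plate median or of vehicle wells; lower values mean less growth of the strain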
Details: S. cerevisiae deletion strains, growth OD

Measured: normalized growth

CN1CCc2cc3c(cc2C1O)OCO3 (centres undefined)
inactive: locus YAL021C, strain ccr4, hits give low values 1.03 | locus YAL026C, strain drs2, hits give low values 0.986 | locus YAL030W, strain snc1, hits give low values 0.993 | locus YBL061C, strain skt5, hits give low values 0.984 | locus YBR009C, strain hhf1, hits give low values 1.01 | locus YBR021W, strain FUR4, hits give low values 1.08 | locus YBR023C, strain chs3, hits give low values 1.01 | locus YBR171W, strain sec66, hits give low values 0.978 | locus YBR229C, strain ROT2, hits give low values 0.954 | locus YBR231C, strain swc5, hits give low values 0.954 | locus YBR279W, strain paf1, hits give low values 1 | locus YCL011C, strain gbp2, hits give low values 1.01 | locus YCL016C, strain dcc1, hits give low values 1.01 | locus YCL029C, strain bik1, hits give low values 0.982 | locus YCL061C, strain MRC1, hits give low values 1 | locus YCL069W, strain vba3, hits give low values 0.988 | locus YCR088W, strain abp1, hits give low values 0.988 | locus YDL005C, strain med2, hits give low values 0.992 | locus YDL035C, strain GPR1, hits give low values 0.993 | locus YDL040C, strain nat1, hits give low values 0.995 | locus YDL074C, strain BRE1, hits give low values 1.03 | locus YDL101C, strain DUN1, hits give low values 0.977 | locus YDL185W, strain tfp1, hits give low values 0.969 | locus YDL192W, strain arf1, hits give low values 0.998 | locus YDR001C, strain nth1, hits give low values 0.994 | locus YDR069C, strain doa4, hits give low values 0.969 | locus YDR101C, strain arx1, hits give low values 1.02 | locus YDR137W, strain rgp1, hits give low values 0.981 | locus YDR150W, strain NUM1, hits give low values 0.987 | locus YDR159W, strain sac3, hits give low values 0.946 | locus YDR162C, strain NBP2, hits give low values 0.943 | locus YDR195W, strain ref2 0.934 | locus YDR297W, strain sur2, hits give low values 1.01 | locus YDR318W, strain mcm21, hits give low values 0.978 | locus YDR334W, strain swr1, hits give low values 0.993 | locus YDR335W, strain msn5, hits give low values 1.01 | locus YDR388W, hits give low values 0.956 | locus YDR392W, strain spt3, hits give low values 0.926 | locus YDR502C, strain sam2, hits give low values 0.973 | locus YEL003W, strain gim4, hits give low values 0.966 | locus YEL037C, strain rad23, hits give low values 1 | locus YEL061C, strain CIN8 (second series), hits give low values 0.987 | locus YEL061C, strain CIN8, hits give low values 0.99 | locus YER015W, strain faa2, hits give low values 0.996 | locus YER016W, strain bim1, hits give low values 0.986 | locus YER110C, hits give low values 0.977 | locus YER111C, strain swi4, hits give low values 0.992 | locus YER155C, strain BEM2 (second series), hits give low values 0.962 | locus YER155C, strain BEM2, hits give low values 0.984 | locus YER167W, strain BCK2, hits give low values 0.986 | locus YFR010W, strain ubp6, hits give low values 0.979 | locus YGL078C, strain dbp3, hits give low values 0.995 | locus YGL086W, strain mad1, hits give low values 1.05 | locus YGL167C, strain pmr1, hits give low values 0.989 | locus YGL173C, strain kem1, hits give low values 0.994 | locus YGL227W, strain vid30, hits give low values 0.986 | locus YGL240W, strain doc1, hits give low values 0.957 | locus YGL248W, strain PDE1, hits give low values 0.974 | locus YGL253W, strain hxk2, hits give low values 0.988 | locus YGR135W, strain pre9, hits give low values 0.966 | locus YGR252W, strain gcn5, hits give low values 0.95 | locus YHR013C, strain ard1, hits give low values 0.995 | locus YHR027C, strain rpn1, hits give low values 0.991 | locus YHR030C, strain SLT2, hits give low values 0.992 and 1.09 | locus YHR079C, strain IRE1 (second series), hits give low values 0.978 | locus YHR079C, strain IRE1, hits give low values 1.1 | locus YHR094C, strain hxt1, hits give low values 0.968 | locus YHR129C, strain ARP1, hits give low values 0.99 | locus YHR142W, strain chs7, hits give low values 1.01 | locus YHR200W, strain rpn10, hits give low values 0.964 | locus YIL066C, strain RNR3, hits give low values 0.989 | locus YIL073C, strain SPO22, hits give low values 0.988 | locus YIL125W, strain kgd1, hits give low values 0.988 | locus YIR030C, strain dcg1, hits give low values 0.977 | locus YJL092W, strain hpr5, hits give low values 1 | locus YJL095W, strain BCK1 (second series), hits give low values 1.01 | locus YJL095W, strain BCK1, hits give low values 0.953 and 1.06 | locus YJL115W, strain asf1, hits give low values 0.994 | locus YJL129C, strain trk1, hits give low values 0.979 | locus YJL134W, strain LCB3, hits give low values 0.989 | locus YJL154C, strain vps35, hits give low values 0.989 | locus YJL164C, strain tpk1, hits give low values 1 | locus YJL166W, strain qcr8, hits give low values 0.98 | locus YJL168C, strain set2, hits give low values 0.989 | locus YJL187C, strain SWE1 (second series), hits give low values 0.974 | locus YJL187C, strain SWE1, hits give low values 0.995 | locus YJR043C, strain POL32, hits give low values 0.975 | locus YJR066W, strain TOR1, hits give low values 0.999 | locus YJR075W, strain HOC1, hits give low values 0.976 | locus YKL009W, strain mrt4, hits give low values 0.964 | locus YKL068W, hits give low values 0.989 | locus YKL085W, strain MDH1 (second series), hits give low values 0.974 | locus YKL085W, strain MDH1, hits give low values 0.974 | locus YKL160W, strain elf1, hits give low values 0.996 | locus YKR001C, strain vps1, hits give low values 0.998 | locus YKR026C, strain gcn3, hits give low values 0.978 | locus YKR091W, strain srl3, hits give low values 0.992 | locus YLL001W, strain dnm1, hits give low values 0.983 | locus YLL026W, hits give low values 0.998 | locus YLL041C, strain sdh2, hits give low values 0.999 | locus YLR027C, strain aat2, hits give low values 0.995 | locus YLR039C, strain RIC1, hits give low values 0.928 | locus YLR058C, strain SHM2, hits give low values 0.969 | locus YLR102C, strain apc9, hits give low values 0.98 | locus YLR113W, strain HOG1, hits give low values 1.07 | locus YLR221C, strain rsa3, hits give low values 1 | locus YLR258W, strain gsy2, hits give low values 1.01 | locus YLR262C, strain YPT6 (second series), hits give low values 1.01 | locus YLR262C, strain YPT6, hits give low values 0.911 | locus YLR268W, strain sec22, hits give low values 1 | locus YLR320W, strain mms22, hits give low values 0.985 | locus YLR330W, strain CHS5, hits give low values 0.991 | locus YLR342W, strain FKS1 (second series), hits give low values 1.04 | locus YLR342W, strain FKS1, hits give low values 0.999 | locus YLR357W, strain rsc2, hits give low values 0.977 | locus YLR370C, strain arc18, hits give low values 1 | locus YLR371W, strain rom2, hits give low values 0.985 | locus YLR384C, strain iki3, hits give low values 0.981 | locus YLR418C, strain cdc73, hits give low values 0.95 | locus YML016C, strain PPZ1, hits give low values 0.992 | locus YML032C, strain rad52, hits give low values 0.974 | locus YML120C, strain ndi1, hits give low values 0.995 | locus YML124C, strain tub3, hits give low values 0.983 | locus YMR058W, strain fet3, hits give low values 1.01 | locus YMR078C, strain ctf18, hits give low values 0.984 | locus YMR125W, strain sto1, hits give low values 0.987 | locus YMR129W, hits give low values 0.987 | locus YMR205C, strain PFK2, hits give low values 0.996 | locus YMR223W, strain ubp8, hits give low values 0.956 | locus YMR231W, strain pep5, hits give low values 0.979 | locus YMR263W, strain SAP30, hits give low values 0.981 | locus YMR307W, strain GAS1, hits give low values 0.951 | locus YNL067W, strain RPL9B, hits give low values 0.97 | locus YNL071W, strain lat1, hits give low values 1 | locus YNL153C, strain GIM3, hits give low values 0.968 | locus YNL183C, strain NPR1, hits give low values 0.999 | locus YNL209W, strain ssb2, hits give low values 1 | locus YNL233W, strain BNI4, hits give low values 0.998 | locus YNL248C, strain rpa49, hits give low values 1 | locus YNL250W, strain rad50, hits give low values 0.988 | locus YNL271C, strain bni1, hits give low values 0.982 | locus YNL298W, strain CLA4, hits give low values 0.956 | locus YNL307C, strain MCK1, hits give low values 0.988 | locus YNL322C, strain KRE1 (second series), hits give low values 1 | locus YNR049C, strain mso1, hits give low values 1 | locus YNR052C, strain pop2, hits give low values 0.982 | locus YOL012C, strain htz1 1.7 | locus YOL147C, strain pex11, hits give low values 0.986 | locus YOR001W, strain rrp6, hits give low values 0.961 | locus YOR061W, strain CKA2, hits give low values 0.969 | locus YOR069W, strain VPS5, hits give low values 0.994 | locus YOR070C, strain gyp1, hits give low values 0.993 | locus YOR080W, strain dia2, hits give low values 0.977 | locus YOR083W, strain WHI5, hits give low values 1.01 | locus YOR106W, strain vam3, hits give low values 1.01 | locus YOR136W, strain idh2, hits give low values 0.989 | locus YOR144C, strain elg1, hits give low values 0.977 | locus YOR184W, strain ser1, hits give low values 0.959 | locus YOR231W, strain MKK1, hits give low values 1.09 | locus YOR265W, strain rbl2, hits give low values 1.01 | locus YOR270C, strain vph1, hits give low values 0.995 | locus YOR290C, strain snf2, hits give low values 1.04 | locus YOR316C, strain cot1, hits give low values 0.979 | locus YPL051W, strain arl3, hits give low values 0.994 | locus YPL078C, strain atp4, hits give low values 1.01 | locus YPL106C, strain sse1, hits give low values 0.994 | locus YPL240C, strain hsp82, hits give low values 0.99 | locus YPL241C, strain CIN2, hits give low values 0.988 | locus YPL256C, strain CLN2, hits give low values 1.08 | locus YPR119W, strain clb2, hits give low values 0.982 | locus YPR141C, strain kar3, hits give low values 0.978 | locus YPR163C, strain tif3, hits give low values 0.987 | locus YPR167C, strain met16, hits give low values 0.99 | strain wtn01, hits give low values 1.04
